“And” between values parts separate entries of the source, which are not always exact repeats. Equal values may be shown once. The whole screen tested about 320,000 compounds, of which about 2,100 (0.66%) were called active. Another 53% or so got no clear call; they are omitted. The call rests on the fitted dose curve; in most records, active means well fitted inhibition curve with a large enough effect in the signal ratio, with a control signal flat (not every such curve was filed as active); inconclusive means small, poorly fitted or top-dose-only effect, or effect the other way, or a change in a side signal; inactive means flat fitted curve, though single readings scatter; the % refers to the signal ratio. The sample as a whole holds a higher share of actives than the screen did.
Potency means the concentration at half of the fitted maximal effect.

The assay can be described thus: qHTS Assay for Lipid Storage Modulators in Drosophila S3 Cells.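 On cell number change: cells counted by Cell Tracker Red CMTPX staining in the red channel.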 The following applies: BODIPY lipid droplet fluorescence, 18-24 h, cells fed with added oleic acid; cell number change: measured here: cell count max response; series mostly up to 46.1 µM. A digest of the protocol: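 Drosophila S3 cells loaded with oleic acid (400 uM, as added) and compounds at several concentrations; lipid droplets imaged by 488-nm laser-scanning cytometry, 500–530 nm intensity and object ratio to cell channel. Percent activity normalized to 20 uM Triacsin C.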
(In general: qHTS replaces the single test concentration by a dilution series.)
For `CCc1nc2ccc(C(=O)NCc3ccc(C)o3)cc2nc1CC`, the Potency entry was “inactive” and the cell number change is -3.07%.

Turning to `CC(=O)N(C(C)=O)c1nc(-c2ccccc2)cn1/N=C/c1ccccc1`, the Potency was 1.64 µM (active) and the cell number change is -51.6%.

For the molecule `CN(C)S(=O)(=O)Nc1cccc(Br)c1`, the Potency entry is “inactive”; the cell number change is 0.321% and 14.1%.

Take `O=C(c1cc2n(n1)C(C(F)(F)F)CC(c1ccc(Cl)cc1)N2)N1CCCC1` (centres undefined): the Potency result was “inactive”.

Consider `CCOC(=O)N1CCN(Cc2nnc(-c3ccccc3C)o2)CC1`, for which the Potency result was “inactive” and the cell number change was 3.5%.

Take `COc1ccc(C)cc1NC(=O)C(=O)NCc1ccncc1`: the Potency entry was “inactive” and the cell number change is 1.5%.

For the molecule `COc1ccc(N2CCN(C(=O)CCCn3c(=O)c4cccn4c4cccnc43)CC2)cc1`, the Potency result was “inactive” and the cell number change was 22.2%.

Regarding `NS(=O)(=O)c1ccc(N=Nc2c(O)c(C(=O)O)cc3ccccc23)cc1`, the Potency result was “inactive” and the cell number change was -8.07%.

As to `CCCN(CCC(=O)Nc1ccccc1F)CC1CC1`, the Potency entry was “inactive” and the cell number change was 22.5%.

With `C=CCn1c(SCC(=O)Nc2nccs2)nnc1-c1cc2cccc(OC)c2o1`, the Potency entry is “inactive” and the cell number change is -25.4%.

In the case of `CCc1ccc(N2CC(C(=O)Nc3nc4ccc(S(C)(=O)=O)cc4s3)CC2=O)cc1` (centres undefined), the Potency was 2.31 µM (active) and the cell number change came out at -21.1%.

Consider `Cc1cc(=O)n2nc(N3CCCC(C(=O)NCc4ccccc4)C3)sc2n1` (centres undefined), for which the Potency result is “inactive” and the cell number change is -4.61%.

Regarding `CC1=C(C(=O)OC(C)(C)C)C(c2cccs2)NC(=O)N1` (centres undefined), the Potency result was “inactive” and the cell number change was 16.7%.

In the case of `COc1ccc(C(CCN(Cc2ccc(OC)c(OC)c2)C(C)=O)C(C)C)cc1` (centres undefined), the Potency is 0.82 µM (active) and the cell number change came out at -13.5%.

Regarding `NS(=O)(=O)c1ccc(CCNC(=O)C(=O)NCC2OCCN2S(=O)(=O)c2ccc(Cl)cc2)cc1` (centres undefined), the Potency result was “inactive” and the cell number change was found to be -8.07%.

For the molecule `CCCCCCC(=O)Oc1ccc(N2C(=O)CCC2=O)cc1`, the Potency entry is “inactive” and the cell number change stood at -4.94%.

Take `CC(C)Cc1nnc(NC(=O)C2CCN(C(=O)c3ccc(F)cc3)CC2)s1`: the Potency result is “inactive”.

For `CCn1nc(NS(=O)(=O)c2ccc([N+](=O)[O-])cc2)c2cc3cccc(C)c3nc21`, the Potency is 1.46 µM (active) and the cell number change is -19.5%.

On to `CC1CCC(N2CCN(c3ccc([N+](=O)[O-])cc3)CC2)CC1` (centres undefined), for which the Potency result was “inactive” and the cell number change was -15.6%.

In the case of `CCN1CCCC1CNCc1ccc(Cl)cc1Cl` (centres undefined), the Potency is 7.31 µM (active) and the cell number change is -167%.

Turning to `CCOC(=O)C1CCN(C(=O)CCc2c(C)nc3c(-c4ccc(F)cc4)c(C)nn3c2C)CC1`, the Potency entry is “inactive” and the cell number change worked out at 9.15%.

For the molecule `NC(=O)Cn1cc(/C=N\NS(=O)(=O)c2cccc([N+](=O)[O-])c2)c2ccccc21`, the Potency entry was “inactive” and the cell number change was 1.79%.

Consider `CCOC(=O)c1cccc(N2C(N)=NC(N)=NC2(C)C)c1`, for which the Potency result was “inactive” and the cell number change was 6.64%.

Consider `O=c1cc(NCc2ccco2)[nH]c(=O)n1-c1ccc(Br)cc1`, for which the Potency entry is “inactive” and the cell number change came out at -12.2%.

For the molecule `NS(=O)(=O)c1ccc(CNC(=O)c2cc(=O)c3cc(Cl)ccc3o2)cc1`, the Potency result was “inactive” and the cell number change was determined as -18%.

As for `Cn1c2ccccc2c(=O)c2cc(C#Cc3ccccn3)ccc21`, the Potency entry was “inactive” and the cell number change is -13.6%.

Regarding `CCN1CCc2nc(NC(=O)c3ccc4c(c3)OCCO4)sc2C1`, the Potency entry was “inactive” and the cell number change is -22.4%.

`COc1ccc(NC(=O)NC2CCCCCCC2)c(OC)c1`: the Potency result was “inactive” and the cell number change was -0.578%.

On to `O=C(Nc1ccc(Cl)cc1)Nn1cnnc1`, for which the Potency entry was “inactive” and the cell number change was determined as 8.74%.

On to `Cc1ccc(/C=N/NC(=O)c2csc3c2CCCC3)cc1`, for which the Potency is 16.4 µM (active) and the cell number change was -23.6%.

As for `CC(=O)NCC(=O)NC1CCCc2c1cnn2-c1ccc(C(C)(C)C)cc1` (centres undefined), the Potency result is “inactive”.

As for `CC1=NN(C(N)=S)C(=O)C1N=Nc1ccccc1Cl` (centres undefined), the Potency was 6.51 µM (active) and the cell number change is -28.8%.

As to `CCc1ccc(S(=O)(=O)Nc2ccncc2)cc1`, the Potency entry was “inactive” and the cell number change was -6.32%.

For the molecule `COc1ccccc1-n1c(SCC(=O)N2CCOCC2)nc(O)cc1=O`, the Potency result was “inactive” and the cell number change was -21.1%.

Consider `CC(=O)c1ccc(NC(=O)Nc2ccc(S(=O)(=O)N3CCCC3)cc2)cc1`, for which the Potency is 9.2 µM (active) and the cell number change is -4.34%.

Turning to `Cc1ccc(OCC(=O)NCCCNC(=O)c2ccncc2)cc1`, the Potency entry is “inactive” and the cell number change is 0.901%.

On to `Cc1cc(OC(C)C(=O)NCC(O)c2ccccc2)c2c(C)cc(=O)oc2c1` (centres undefined), for which the Potency entry is “inactive” and the cell number change is 6.57%.

For the molecule `COc1ccc(CCNC(=O)CN2C(=O)c3ccccc3S2(=O)=O)cc1`, the Potency entry was “inactive” and the cell number change is 8.78%.

For the molecule `COc1cc(NC(=O)CSc2nnnn2C2CCCC2)cc(OC)c1`, the Potency result is “inactive” and the cell number change is 5.13%.

On to `O=[N+]([O-])c1ccc(S(=O)(=O)NCCc2ccncc2)cc1`, for which the Potency result was “inactive” and the cell number change is 17.1%.

Take `CC(=O)c1cccc(NCC(=O)Nc2cccc(S(=O)(=O)N3CCCCC3)c2)c1`: the Potency result is “inactive” and the cell number change is 13.3%.

As to `CC1CC(C)CN(CCCNC(=O)C2CCCN(c3ncnc4c3nc3n4CCCCC3)C2)C1` (centres undefined), the Potency entry was “inactive” and the cell number change was 27%.

As to `NC(=O)N/N=C/CCc1ccccc1`, the Potency entry is “inactive” and the cell number change was found to be 7.84%.

In the case of `Cc1ccccc1NCN1C(=O)C2CCC(C)(C1=O)C2(C)C` (centres undefined), the Potency result is “inactive” and the cell number change was -11.4%.

For `CCn1cc(C(=O)OCC(=O)OC2CC(C)CCC2C(C)C)c(=O)c2ccc(C)nc21` (centres undefined), the Potency entry is “inactive”.

In the case of `Cc1ccc(CNC(=O)C(NS(=O)(=O)c2cccs2)C(C)C)cc1` (centres undefined), the Potency result was “inactive” and the cell number change was found to be 20.4%.

Take `COc1ccc([N+](=O)[O-])cc1NC(=O)c1cccnc1`: the Potency entry is “inactive” and the cell number change amounted to 9.82%.

As for `Cc1ccccc1-c1nc(CSc2nc3c(c(=O)[nH]2)CCC3)c(C)o1`, the Potency result was “inactive” and the cell number change was determined as -21.7%.

In the case of `Cc1cc(Oc2ccccc2)nc(NCc2ccccc2)n1`, the Potency result is “inactive” and the cell number change is -8.62%.

These data come from PubChem BioAssay AID2685 (National Center for Advancing Translational Sciences (NCATS), 2010).
